Measurements published in the supplement of paper PMC10849652.
Of roughly 7,900 targets only a part is listed; those with a hit were picked by preference. About 0.6% of all pairs of compound and target were hits. Unmarked numbers belong to inactive results.

Columns and labels:
Experiment in all cases: log2 fold change, soluble protein after heating vs DMSO (PISA); higher = thermal stabilisation; K562 cells, 10 uM, 30 min; active = over 0.2 and 3.5 SD of the protein, either way, in both replicates (recomputed)
[1] = compound: COC1=CC=C(C=C1)CN2C=CC3=C2C=C(C=C3)C(=O)NO
How it was run: (§1)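 Values are thermal stability changes relative to control samples and are taken from duplicates. They are stated as log2 fold changes. Before quantification by TMTpro 16plex LC-MS/MS with equalised channel sums, K562 cells at 2×10^6 cells/mL were treated with 10 μM compound for 30 min, heated in aliquots for 3 min across 48°C-58°C, pooled, extracted in PBS with 0.5% NP-40 at 4°C, and centrifuged at 21,000xg for 90 min to give the soluble supernatant.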

filanesib = compound: CON(C)C(=O)N1N=C(c2cc(F)ccc2F)S[C@@]1(CCCN)c1ccccc1 [filanesib]
How it was run: as §1

zotarolimus = compound: CO[C@H]1C[C@@H]2CC[C@@H](C)[C@@](O)(O2)C(=O)C(=O)N2CCCC[C@H]2C(=O)O[C@H]([C@H](C)C[C@@H]2CC[C@H](n3cnnn3)[C@H](OC)C2)CC(=O)[C@H](C)/C=C(\C)[C@@H](O)[C@@H](OC)C(=O)[C@H](C)C[C@H](C)/C=C/C=C/C=C/1C [zotarolimus]
How it was run: as §1

idasanutlin = compound: COc1cc(C(=O)O)ccc1NC(=O)[C@@H]1N[C@@H](CC(C)(C)C)[C@](C#N)(c2ccc(Cl)cc2F)[C@H]1c1cccc(Cl)c1F [idasanutlin]
How it was run: as §1

alisertib = compound: COc1cc(Nc2ncc3c(n2)-c2ccc(Cl)cc2C(c2c(F)cccc2OC)=NC3)ccc1C(=O)O [alisertib]
How it was run: as §1

[2] = compound: COc1cc2nc(-c3cc(F)ccc3O)nc(N[C@@H]3CNC[C@H]3C(C)(C)O)c2cc1OC
How it was run: as §1

gefitinib = compound: COc1cc2ncnc(Nc3ccc(F)c(Cl)c3)c2cc1OCCCN1CCOCC1 [gefitinib]
How it was run: as §1

[3] = compound: COc1cccc2cc(-c3nc([C@H]4CC[C@H](C(=O)O)CC4)n4ncnc(N)c34)[nH]c12
How it was run: as §1

lapatinib = compound: CS(=O)(=O)CCNCc1ccc(-c2ccc3ncnc(Nc4ccc(OCc5cccc(F)c5)c(Cl)c4)c3c2)o1 [lapatinib]
How it was run: as §1

pictilisib = compound: CS(=O)(=O)N1CCN(Cc2cc3nc(-c4cccc5[nH]ncc45)nc(N4CCOCC4)c3s2)CC1 [pictilisib]
How it was run: as §1

Sequence of UniProt P68402 (P68402 whole entry, looked up): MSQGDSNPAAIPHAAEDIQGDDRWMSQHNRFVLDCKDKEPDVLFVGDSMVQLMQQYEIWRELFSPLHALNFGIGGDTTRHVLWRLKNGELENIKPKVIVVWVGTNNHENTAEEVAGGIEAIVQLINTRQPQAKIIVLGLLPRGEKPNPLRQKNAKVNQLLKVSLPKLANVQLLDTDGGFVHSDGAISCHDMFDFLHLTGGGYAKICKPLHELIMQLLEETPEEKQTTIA
Sequence of UniProt Q12986 (Q12986 whole entry, looked up): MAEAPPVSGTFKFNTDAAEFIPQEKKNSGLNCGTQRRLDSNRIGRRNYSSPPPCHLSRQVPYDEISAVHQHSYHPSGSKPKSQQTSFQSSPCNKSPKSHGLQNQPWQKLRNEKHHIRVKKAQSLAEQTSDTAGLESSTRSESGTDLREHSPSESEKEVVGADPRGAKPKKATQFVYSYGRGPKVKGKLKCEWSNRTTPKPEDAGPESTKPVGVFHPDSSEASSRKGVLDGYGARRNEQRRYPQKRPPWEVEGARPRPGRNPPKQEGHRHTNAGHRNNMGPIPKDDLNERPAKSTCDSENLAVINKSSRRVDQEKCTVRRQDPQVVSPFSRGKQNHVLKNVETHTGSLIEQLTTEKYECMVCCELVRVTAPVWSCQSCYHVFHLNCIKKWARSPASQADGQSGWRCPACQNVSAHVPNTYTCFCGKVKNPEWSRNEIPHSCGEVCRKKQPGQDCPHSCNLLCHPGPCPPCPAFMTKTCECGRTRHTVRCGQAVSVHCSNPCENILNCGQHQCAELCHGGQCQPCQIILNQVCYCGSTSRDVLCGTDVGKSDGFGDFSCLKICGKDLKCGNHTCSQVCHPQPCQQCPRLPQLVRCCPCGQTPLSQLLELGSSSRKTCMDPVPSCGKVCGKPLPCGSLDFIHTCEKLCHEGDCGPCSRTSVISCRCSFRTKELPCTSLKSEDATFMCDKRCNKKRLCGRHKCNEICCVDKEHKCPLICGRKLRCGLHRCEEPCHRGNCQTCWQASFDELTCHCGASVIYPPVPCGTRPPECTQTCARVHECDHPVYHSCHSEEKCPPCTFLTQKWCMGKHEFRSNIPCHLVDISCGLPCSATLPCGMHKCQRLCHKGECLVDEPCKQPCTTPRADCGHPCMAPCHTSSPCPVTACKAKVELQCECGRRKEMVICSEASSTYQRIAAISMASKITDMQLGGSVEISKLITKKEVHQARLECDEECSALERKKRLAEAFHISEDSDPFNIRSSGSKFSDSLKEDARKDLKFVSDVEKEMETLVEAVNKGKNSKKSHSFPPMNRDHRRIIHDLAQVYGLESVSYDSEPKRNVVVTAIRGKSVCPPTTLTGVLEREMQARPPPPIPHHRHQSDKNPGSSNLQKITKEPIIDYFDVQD
Sequence of UniProt Q9BT67 (Q9BT67 whole entry, looked up): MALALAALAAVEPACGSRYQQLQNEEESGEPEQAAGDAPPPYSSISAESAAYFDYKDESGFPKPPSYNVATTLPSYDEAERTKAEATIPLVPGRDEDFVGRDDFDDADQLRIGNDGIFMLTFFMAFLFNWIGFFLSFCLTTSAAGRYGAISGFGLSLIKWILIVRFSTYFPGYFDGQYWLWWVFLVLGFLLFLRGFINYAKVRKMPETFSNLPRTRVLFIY
Sequence of UniProt O15460 (O15460 whole entry, looked up): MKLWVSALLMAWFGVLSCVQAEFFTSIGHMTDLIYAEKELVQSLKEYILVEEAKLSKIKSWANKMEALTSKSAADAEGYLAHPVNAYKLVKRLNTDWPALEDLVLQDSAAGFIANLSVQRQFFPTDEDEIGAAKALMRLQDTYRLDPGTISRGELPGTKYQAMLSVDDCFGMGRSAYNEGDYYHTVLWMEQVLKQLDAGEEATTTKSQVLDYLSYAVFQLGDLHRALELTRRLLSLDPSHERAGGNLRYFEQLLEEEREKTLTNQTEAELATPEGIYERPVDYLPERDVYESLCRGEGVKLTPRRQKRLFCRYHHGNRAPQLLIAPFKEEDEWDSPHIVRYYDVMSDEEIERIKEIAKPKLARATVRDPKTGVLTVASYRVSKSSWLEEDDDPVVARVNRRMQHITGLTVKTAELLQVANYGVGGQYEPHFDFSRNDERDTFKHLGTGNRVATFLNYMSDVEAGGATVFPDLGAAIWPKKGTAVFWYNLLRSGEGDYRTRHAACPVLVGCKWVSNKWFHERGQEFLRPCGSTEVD
Sequence of UniProt Q9Y314 (Q9Y314 whole entry, looked up): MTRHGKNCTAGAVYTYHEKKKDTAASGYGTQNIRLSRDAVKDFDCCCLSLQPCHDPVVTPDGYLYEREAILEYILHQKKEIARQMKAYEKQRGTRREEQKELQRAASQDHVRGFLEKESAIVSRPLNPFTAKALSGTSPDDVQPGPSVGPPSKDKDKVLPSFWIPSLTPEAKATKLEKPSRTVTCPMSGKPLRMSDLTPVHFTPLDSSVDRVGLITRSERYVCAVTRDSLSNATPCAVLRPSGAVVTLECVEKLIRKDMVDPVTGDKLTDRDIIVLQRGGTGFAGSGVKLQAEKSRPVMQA
Sequence of UniProt Q99549 (Q99549 whole entry, looked up): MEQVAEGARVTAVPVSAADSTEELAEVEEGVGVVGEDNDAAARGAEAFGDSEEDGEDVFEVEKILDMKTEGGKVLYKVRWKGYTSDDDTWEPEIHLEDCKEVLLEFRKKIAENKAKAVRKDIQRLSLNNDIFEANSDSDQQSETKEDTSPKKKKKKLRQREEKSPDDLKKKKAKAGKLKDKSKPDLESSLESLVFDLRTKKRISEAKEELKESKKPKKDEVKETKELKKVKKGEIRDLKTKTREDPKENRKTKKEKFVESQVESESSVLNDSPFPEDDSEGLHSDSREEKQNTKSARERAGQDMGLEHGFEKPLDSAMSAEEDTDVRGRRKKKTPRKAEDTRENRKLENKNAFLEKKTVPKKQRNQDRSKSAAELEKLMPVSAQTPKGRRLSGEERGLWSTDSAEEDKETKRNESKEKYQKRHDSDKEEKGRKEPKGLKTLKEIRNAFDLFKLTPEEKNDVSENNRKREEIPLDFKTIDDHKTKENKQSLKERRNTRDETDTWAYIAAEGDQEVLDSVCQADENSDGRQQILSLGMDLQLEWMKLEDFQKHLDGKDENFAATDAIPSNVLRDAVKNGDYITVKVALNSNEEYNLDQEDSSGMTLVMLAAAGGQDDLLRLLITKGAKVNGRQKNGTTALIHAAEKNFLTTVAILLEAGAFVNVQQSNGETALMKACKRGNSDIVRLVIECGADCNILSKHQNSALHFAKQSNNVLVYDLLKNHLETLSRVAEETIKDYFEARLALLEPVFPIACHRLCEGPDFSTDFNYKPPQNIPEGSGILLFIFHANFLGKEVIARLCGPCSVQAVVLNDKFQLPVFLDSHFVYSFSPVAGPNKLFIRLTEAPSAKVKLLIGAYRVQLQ
Sequence of UniProt P40261 (P40261 whole entry, looked up): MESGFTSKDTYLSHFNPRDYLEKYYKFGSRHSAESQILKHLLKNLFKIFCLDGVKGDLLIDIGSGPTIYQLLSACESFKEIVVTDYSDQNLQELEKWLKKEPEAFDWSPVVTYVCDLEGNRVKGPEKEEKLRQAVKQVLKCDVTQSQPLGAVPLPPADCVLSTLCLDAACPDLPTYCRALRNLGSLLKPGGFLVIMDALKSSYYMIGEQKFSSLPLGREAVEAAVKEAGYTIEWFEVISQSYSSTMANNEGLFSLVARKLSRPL
Sequence of UniProt Q9H000 (Q9H000 whole entry, looked up): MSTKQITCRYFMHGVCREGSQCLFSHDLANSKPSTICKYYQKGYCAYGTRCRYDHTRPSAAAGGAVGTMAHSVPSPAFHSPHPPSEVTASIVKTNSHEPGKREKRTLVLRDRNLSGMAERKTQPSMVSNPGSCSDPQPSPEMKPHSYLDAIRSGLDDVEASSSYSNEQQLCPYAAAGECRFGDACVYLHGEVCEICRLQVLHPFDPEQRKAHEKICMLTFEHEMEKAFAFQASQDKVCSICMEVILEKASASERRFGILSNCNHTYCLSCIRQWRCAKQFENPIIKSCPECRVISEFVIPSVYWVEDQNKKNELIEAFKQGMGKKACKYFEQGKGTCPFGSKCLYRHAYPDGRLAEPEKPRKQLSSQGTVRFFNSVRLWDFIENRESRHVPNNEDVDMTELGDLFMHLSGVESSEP
Sequence of UniProt Q9BWT6 (Q9BWT6 whole entry, looked up): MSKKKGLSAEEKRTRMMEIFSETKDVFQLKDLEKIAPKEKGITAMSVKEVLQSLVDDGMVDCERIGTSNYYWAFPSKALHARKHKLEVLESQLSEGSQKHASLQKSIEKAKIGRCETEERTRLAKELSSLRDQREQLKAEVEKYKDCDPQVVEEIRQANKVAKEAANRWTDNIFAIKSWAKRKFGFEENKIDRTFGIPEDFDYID
Sequence of UniProt Q9H8H0 (Q9H8H0 whole entry, looked up): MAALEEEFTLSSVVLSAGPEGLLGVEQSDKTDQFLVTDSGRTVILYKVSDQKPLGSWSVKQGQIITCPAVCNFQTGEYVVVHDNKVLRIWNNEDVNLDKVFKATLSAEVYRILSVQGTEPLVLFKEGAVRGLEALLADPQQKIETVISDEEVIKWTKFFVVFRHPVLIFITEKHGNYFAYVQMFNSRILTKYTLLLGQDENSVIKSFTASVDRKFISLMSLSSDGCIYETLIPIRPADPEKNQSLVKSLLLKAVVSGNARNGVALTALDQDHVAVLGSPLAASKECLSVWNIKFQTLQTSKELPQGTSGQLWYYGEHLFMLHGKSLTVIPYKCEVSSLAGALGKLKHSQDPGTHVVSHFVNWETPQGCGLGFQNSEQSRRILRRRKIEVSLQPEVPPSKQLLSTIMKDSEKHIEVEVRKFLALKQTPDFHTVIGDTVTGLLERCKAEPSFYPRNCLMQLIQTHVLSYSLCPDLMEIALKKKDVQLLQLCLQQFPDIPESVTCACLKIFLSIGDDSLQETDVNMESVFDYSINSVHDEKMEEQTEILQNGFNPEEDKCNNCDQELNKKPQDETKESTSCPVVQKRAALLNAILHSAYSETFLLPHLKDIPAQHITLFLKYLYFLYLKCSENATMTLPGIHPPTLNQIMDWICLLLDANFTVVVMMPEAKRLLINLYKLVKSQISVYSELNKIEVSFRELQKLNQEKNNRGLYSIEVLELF

Row | Target | log2 fold change [1] | log2 fold change (filanesib) | log2 fold change (zotarolimus) | log2 fold change (idasanutlin) | log2 fold change (alisertib) | log2 fold change [2] | log2 fold change (gefitinib) | log2 fold change [3] | log2 fold change (lapatinib) | log2 fold change (pictilisib)
1 | MORF4L2 (UniProt Q15014) | -0.149 | 0.146 | -0.044 | 0.045 | -0.066 | -0.085 | -0.048 | -0.074 | 0.03 | -0.063
2 | NFX1 (UniProt Q12986) | -0.152 | 0.133 | -0.141 | 0.102 | 0.203 | 0.079 | 0.037 | -0.012 | 0.112 | 0.004
3 | MIS12 (UniProt Q9H081) | 0.079 | 0.004 | 0.077 | -0.011 | 0.06 | 0.035 | 0.026 | 0.032 | -0.048 | -0.005
4 | NMT1 (UniProt P30419) | -0.023 | -0.005 | 0.042 | -0.015 | -0.056 | -0.009 | -0.044 | 0.018 | 0.03 | 0.029
5 | NPEPPS (UniProt P55786) | 0.22 (active) | -0.056 | 0.338 (active) | -0.072 | -0.017 | 0.037 | -0.026 | 0.066 | -0.002 | -0.001
6 | NDUFB10 (UniProt O96000) | 0.044 | -0.025 | 0.006 | -0.035 | -0.021 | -0.047 | 0 | 0.05 | -0.035 | 0.082
7 | NNMT (UniProt P40261) | -0.057 | -0.163 | -0.001 | -0.076 | -0.06 | 0.216 | 0.041 | 0.017 | -0.019 | 0.06
8 | MKRN2 (UniProt Q9H000) | 0.024 | 0.137 | -0.035 | 0.147 | -0.009 | 0.101 | -0.099 | -0.079 | -0.027 | 0.03
9 | NEDD4 isoform 4 (UniProt P46934) | 0.036 | -0.02 | 0.064 | -0.042 | 0.053 | 0.027 | 0.074 | -0.029 | 0.028 | -0.017
10 | NAGPA (UniProt Q9UK23) | -0.025 | -0.046 | -0.099 | 0.054 | -0.069 | -0.044 | 0.001 | 0.248 | 0.139 | 0.134
11 | NMT2 (UniProt O60551) | -0.064 | -0.018 | 0.019 | -0.062 | -0.096 | 0.082 | -0.069 | -0.046 | -0.047 | 0.087
12 | MND1 (UniProt Q9BWT6) | -0.037 | -0.057 | -0.077 | 0.099 | 0.062 | -0.235 | -0.193 | 0.03 | -0.025 | 0.032
13 | PAFAH1B2 (UniProt P68402) | 0.044 | -0.074 | 0.007 | 0.082 | 0.02 | -0.071 | 0.086 | 0.033 | 0.029 | -0.28
14 | MRPS26 (UniProt Q9BYN8) | -0.039 | 0.09 | 0.04 | -0.145 | -0.078 | 0.041 | – | 0.072 | 0.074 | -0.155
15 | MTFR1L (UniProt Q9H019) | 0.036 | -0.09 | 0.037 | -0.04 | – | -0.111 | 0.083 | – | 0.044 | 0.011
16 | MSH2 (UniProt P43246) | 0.072 | 0 | 0.057 | -0.019 | -0.018 | 0.024 | 0.007 | -0.026 | -0.021 | 0.144

Row | Target | log2 fold change [1] | log2 fold change (filanesib) | log2 fold change (zotarolimus) | log2 fold change (idasanutlin) | log2 fold change (alisertib) | log2 fold change [2] | log2 fold change (gefitinib) | log2 fold change [3] | log2 fold change (lapatinib) | log2 fold change (pictilisib)
17 | MPHOSPH8 isoform 2 (UniProt Q99549) | -0.002 | 0.128 | -0.191 | 0.062 | -0.016 | 0.032 | – | 0.125 | 0.024 | –
18 | NDFIP1 (UniProt Q9BT67) | 0.051 | -0.134 | 0.106 | -0.034 | -0.105 | – | -0.155 | -0.14 | – | 0.228
19 | OPA1 isoform 2 (UniProt O60313) | -0.01 | -0.118 | 0.035 | -0.105 | 0.002 | -0.249 (active) | -0.002 | 0.002 | 0.024 | -0.07
20 | NOSIP (UniProt Q9Y314) | -0.069 | 0.143 | -0.018 | 0.029 | 0.166 | 0.174 | 0.156 | -0.053 | -0.046 | -0.067
21 | MRPS9 (UniProt P82933) | 0.009 | 0.007 | 0.065 | -0.16 | 0.076 | -0.021 | 0.084 | 0.016 | 0.096 | -0.049
22 | NA, A0A2R8Y3M9 | -0.086 | 0.079 | -0.419 | 0.279 | – | -0.123 | -0.168 | – | -0.037 | -0.35
23 | PAFAH2 (UniProt Q99487) | -0.025 | -0.089 | 0.012 | 0.153 | – | 0.043 | – | – | -0.037 | –
24 | MMS19 isoform 8 (UniProt Q96T76) | -0.094 | -0.036 | 0.037 | -0.014 | -0.019 | 0.06 | 0.026 | 0.019 | -0.021 | -0.008
25 | MRPS22 (UniProt P82650) | 0.041 | 0.05 | 0.071 | -0.301 (active) | 0.015 | 0.019 | -0.017 | -0.019 | 0.038 | -0.03
26 | OSBPL3 (UniProt Q9H4L5) | -0.052 | 0.582 | 0.14 | 0.277 | – | -0.688 | 0.174 | – | 0.391 | –
27 | MITD1 (UniProt Q8WV92) | 0.059 | 0.004 | -0.068 | -0.058 | 0.018 | -0.013 | -0.018 | 0.063 | 0.004 | -0.121
28 | MYLK (UniProt Q15746) | -0.293 | 0.041 | 0.01 | – | -0.095 | 0.043 | 0.342 | 0.16 | 0.06 | 0.098
29 | P4HA2 (UniProt O15460) | -0.109 | 0.078 | 0.026 | – | 0.011 | -0.139 | 0.006 | -0.11 | 0.075 | -0.003
30 | NOL11 (UniProt Q9H8H0) | -0.029 | 0 | 0.005 | -0.046 | -0.017 | 0.067 | -0.008 | 0.056 | 0.005 | 0.025
31 | MRPS16 (UniProt Q9Y3D3) | -0.102 | 0.044 | 0.04 | -0.348 (active) | 0.02 | -0.054 | -0.045 | -0.011 | 0.039 | -0.03
